# Molecular target: GST-WRKY1(266-371) (Arabidopsis thaliana, UniProt Q9SI37 266-371)
# Assay: universal protein binding microarray (PBM); transcription factors of Arabidopsis thaliana; high values mean tight binding
# Details: protein: recombinant; tags: GST; dsDNA, one strand shown
# How it was run: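 GST-tagged NAC-domain, full-length or DNA-binding-domain proteins were induced in cells, with zinc acetate added for zinc-finger proteins. They were purified on glutathione–Sepharose 4B and quantified by A280 or anti-GST western blot. Each was applied at 200 to 500 nM final, in duplicate, to custom all-10-mer Agilent 4 × 180K arrays made double-stranded by primer extension, with gapped and ungapped 8-mers scored. Binding is the normalised enrichment score (E-score).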
# GST-WRKY1(266-371), sequence (Q9SI37 266-371): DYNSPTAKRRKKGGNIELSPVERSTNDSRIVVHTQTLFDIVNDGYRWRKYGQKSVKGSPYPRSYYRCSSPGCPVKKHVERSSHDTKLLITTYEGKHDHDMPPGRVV
row,Sequence,binding signal
1,AAGTCCAC,0.418 E-score
2,CTGACCCA,0.401 E-score
3,TCTGACCA,0.456 E-score
4,GACCAGTC,0.406 E-score
5,ATAGGTCA,0.409 E-score
6,GTCAGACA,0.41 E-score
7,TCCGGTCA,0.445 E-score
8,GCGGTCAA,0.487 E-score
9,GTCAAGGA,0.455 E-score
10,AGTCAACC,0.486 E-score
11,ACCGGTCA,0.463 E-score
12,TCGGGTCA,0.434 E-score
13,CTCTGACC,0.458 E-score
14,CAGTCAGC,0.406 E-score
15,CGGTCAGA,0.46 E-score
16,GTGGACCA,0.418 E-score
17,CCTGGTCA,0.454 E-score
18,GACTTTGA,0.432 E-score
19,CGAGTCAA,0.477 E-score

row,Sequence,binding signal
1,GTCAGCGA,0.43 E-score
2,GCTGACCC,0.444 E-score
3,GACTGACC,0.42 E-score
4,AAGACCAG,0.427 E-score
5,CTTGGTCA,0.429 E-score
6,AGTCAGCG,0.453 E-score
7,ATGCTGAC,0.41 E-score
8,GTCAGCAA,0.403 E-score
9,CGCTGACC,0.474 E-score
10,ATCGGTCA,0.451 E-score
11,ACCTTGAC,0.472 E-score
12,CTGACCAG,0.444 E-score
13,AGGGGTCA,0.415 E-score
14,CGGTCTTC,0.438 E-score
15,GGCGGTCA,0.428 E-score
16,CGGTCCAC,0.434 E-score
17,ATTGACTC,0.47 E-score
18,GGGGGTCA,0.423 E-score
19,GAGGTCAA,0.485 E-score
